The nature of assay [1]: hit retest on RPL19A-GFP reporter strain – cell-based, S. cerevisiae, flow cytometry, cherry picks, mother/daughter gates, confirmation (AID 2270;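 active = GFP response below 50% of the DMSO control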). The note with it: 3 h, at 10 µM, stronger effect = lower value, 100 = same GFP as DMSO wells. In general terms: Flow cytometry measures light scatter and fluorescence of single cells or particles in a stream.
The nature of assay [2]: yeast TOR pathway reporter LAP4-GFP change – cell-based, cherry picks, flow cytometry, mother/daughter gates, confirmation (AID 2271;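 active = GFP response above 150% of the DMSO control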;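 also: ratio of sample to DMSO plate mean so 100% equals DMSO level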). The note with it: S. cerevisiae LAP4-GFP strain, 3 h, at 10 µM, stronger effect = higher value, 100 means same as DMSO control.
A short description of assay [3]: TOR pathway reporter MEP2-GFP, retest of hits – S. cerevisiae, flow cytometry GFP, cherry picks, confirmation (AID 2272;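 active = GFP response above 150% of the DMSO control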;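 also: ratio of well signal to plate DMSO mean so 100% equals DMSO level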). To be noted: S. cerevisiae MEP2-GFP strain, 3 h, at 10 µM, stronger effect = higher value.
Assay [4] is described as follows: yeast AGP1-GFP fluorescence change, single-dose – cell-based, flow cytometry, S. cerevisiae, cherry picks, confirmation (AID 2273).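 Also: median GFP channel fluorescence over the whole cell population gate.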 The note with it: S. cerevisiae AGP1-GFP strain, 3 h, at 10 µM.
A short description of assay [5]: TOR pathway CIT2 reporter hit retest – S. cerevisiae, GFP fusion, cherry picks, mother/daughter gates, confirmation (AID 2274). The note with it: S. cerevisiae CIT2-GFP strain, flow cytometry, 3 h, at 10 µM, stronger effect = higher value.
Assay [6] is described as follows: green-channel fluorescence artefact in S. cerevisiae – s288c strain, artefact control for yeast TOR pathway GFP screen, dose response (AID 2757;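 active = fluorescence span over the dose series, or activity score, above about 33, limit read from the data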;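 also: thousands of bead-calibrated equivalent soluble fluorophore molecules from median cell fluorescence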). To be noted: 520 nm autofluorescence, flow cytometry, 3 h, at 33 µM, stronger effect = higher value, zero means same as solvent-only cells.
The mark [7] stands for this setting: measured here: daughter cell gate.
Where [8] appears, read: measured here: mother cell gate.
Setting [9] is: measured here: mother cell gate response.
Where [10] appears, read: measured here: daughter cell gate response.

The list shows a part of the results. Active and inactive are the calls of the source.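 The calls were made as follows, unless noted: active = GFP response above 150% of the DMSO level; inconclusive = fewer than 70 events counted for a yeast strain; inactive = the rest.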

Take `Cc1cccn2c(=O)c3cc(C(=O)NCCc4ccccc4)c(=N)n(CCCn4ccnc4)c3nc12`: the GFP response vs DMSO is 95.8% (inactive) in assay [1], 94.7% in assay [1] (setting [7]), 95% in assay [1] (setting [8]) and 103% (inactive) in assay [3]. In addition, the GFP response relative to DMSO is 96.5% (inactive) in assay [2] and 92.3% in assay [2] (setting [9]). Also, the GFP response, % of DMSO is 98.6% (inactive) in assay [4], 100% (inactive) in assay [5], 99.3% in assay [5] (setting [7]) and 97.1% in assay [5] (setting [8]).
Regarding `Oc1c(CN2CCN(c3ccc(F)cc3)CC2)cc(Cl)c2cccnc12`, the GFP response vs DMSO was 101% (inactive) in assay [1], 102% in assay [1] (setting [7]), 94.3% in assay [1] (setting [8]) and 187% (active) in assay [3]. Moreover, the GFP response relative to DMSO in assay [2] was 264% (active); in assay [2] (setting [10]), 253%; in assay [2] (setting [9]), 245%. Further, the GFP response, % of DMSO in assay [4] was 104% (inactive); in assay [5], 141% (inactive); in assay [5] (setting [7]), 159%; in assay [5] (setting [8]), 125%. In addition, the fluorescence change (kMESF span) in assay [6] was 0.21 (inactive).
Take `Cc1cc(O)c(C(=O)/C=C/c2c(F)c(F)c(F)c(F)c2F)c(=O)o1`: the GFP response vs DMSO in assay [1] was 98.2% (inactive); in assay [1] (setting [7]), 103%; in assay [1] (setting [8]) it was 94.9%; in assay [3], 109% (inactive). The GFP response relative to DMSO is 152% (active) in assay [2], 145% in assay [2] (setting [10]) and 160% in assay [2] (setting [9]). Further, the GFP response, % of DMSO is 101% (inactive) in assay [4], 97.3% (inactive) in assay [5], 101% in assay [5] (setting [7]) and 94.4% in assay [5] (setting [8]). Also, in assay [6], the fluorescence change (kMESF span) is 9.67 (inactive).
For the compound `Nc1ccccc1SC(C[N+](=O)[O-])c1ccccc1` (stereo unspecified), the GFP response vs DMSO is 93.3% (inactive) in assay [1], 96.3% in assay [1] (setting [7]), 87.6% in assay [1] (setting [8]) and 112% (inactive) in assay [3]. For the same compound, the GFP response relative to DMSO is 173% (active) in assay [2], 170% in assay [2] (setting [10]) and 169% in assay [2] (setting [9]). The GFP response, % of DMSO in assay [4] is 112% (inactive); in assay [5], 92.2% (inactive); in assay [5] (setting [7]), 100%; in assay [5] (setting [8]) it was 81.8%. Further, the fluorescence change (kMESF span) in assay [6] was 0.62 (inactive).
`Cc1cccc(C)c1NC(=O)C(Cl)C(=O)c1ccccc1` (stereo unspecified): the GFP response vs DMSO in assay [1] was 89.9% (inactive); in assay [1] (setting [7]) it was 87.6%; in assay [1] (setting [8]), 82.5%; in assay [3] it was 100% (inactive). The GFP response relative to DMSO in assay [2] is 241% (active); in assay [2] (setting [10]), 168%; in assay [2] (setting [9]), 252%. For the same compound, the GFP response, % of DMSO was 101% (inactive) in assay [4], 99.7% (inactive) in assay [5], 95.4% in assay [5] (setting [7]) and 87.8% in assay [5] (setting [8]). Moreover, the fluorescence change (kMESF span) in assay [6] was 0 (inactive).
For `O=C(Cc1ccc(Cl)cc1)Nc1ccc(Br)cn1`, the GFP response vs DMSO in assay [1] is 103% (inactive); in assay [1] (setting [7]), 100%; in assay [1] (setting [8]), 103%; in assay [3] it was 118% (inactive). The GFP response relative to DMSO in assay [2] was 108% (inactive); in assay [2] (setting [10]) it was 106%; in assay [2] (setting [9]), 111%. Moreover, the GFP response, % of DMSO in assay [4] was 113% (inactive); in assay [5], 105% (inactive); in assay [5] (setting [7]), 112%; in assay [5] (setting [8]), 99.3%.
On to `COc1ccccc1/C=C/C=N/NC(=O)c1cccs1`, for which the GFP response vs DMSO in assay [1] is 97.8% (inactive); in assay [1] (setting [7]) it was 97.3%; in assay [1] (setting [8]), 97.5%; in assay [3], 107% (inactive). Besides, the GFP response relative to DMSO is 99.8% (inactive) in assay [2], 95.6% in assay [2] (setting [10]) and 102% in assay [2] (setting [9]). The GFP response, % of DMSO in assay [4] was 100% (inactive); in assay [5], 99.1% (inactive); in assay [5] (setting [7]) it was 96.5%; in assay [5] (setting [8]), 97.7%.
With `COc1ccc(C(=O)NNC(=S)NC(=O)/C=C/c2cccs2)cc1`, the GFP response vs DMSO in assay [1] was 106% (inactive); in assay [1] (setting [7]), 109%; in assay [1] (setting [8]), 104%; in assay [3], 120% (inactive). Also, the GFP response relative to DMSO in assay [2] was 201% (active); in assay [2] (setting [10]) it was 173%; in assay [2] (setting [9]) it was 198%. In addition, the GFP response, % of DMSO is 121% (inactive) in assay [4], 108% (inactive) in assay [5], 112% in assay [5] (setting [7]) and 100% in assay [5] (setting [8]).
Regarding `Cc1ccc(/C=C2/C(=O)ON=C2c2ccccc2)o1`, the GFP response vs DMSO in assay [1] was 90.4% (inactive); in assay [1] (setting [7]), 87.7%; in assay [1] (setting [8]), 82.8%; in assay [3], 129% (inactive). In addition, the GFP response relative to DMSO was 250% (active) in assay [2] and 219% in assay [2] (setting [9]). In addition, the GFP response, % of DMSO in assay [4] is 88.4% (inactive); in assay [5], 92.1% (inactive); in assay [5] (setting [7]) it was 90.9%; in assay [5] (setting [8]) it was 77%.
For `O=C1C=CC(=O)N1c1ccc(N2CCCCC2)cc1`, the GFP response vs DMSO in assay [1] is 75.5% (inactive); in assay [1] (setting [7]) it was 86.8%; in assay [1] (setting [8]) it was 63.8%; in assay [3], 87.8% (inactive). Besides, the GFP response relative to DMSO was 220% (active) in assay [2], 99.2% in assay [2] (setting [10]) and 218% in assay [2] (setting [9]). The GFP response, % of DMSO in assay [4] is 79.9% (inactive); in assay [5] it was 104% (inactive); in assay [5] (setting [7]), 97.2%; in assay [5] (setting [8]), 89%. In assay [6], the fluorescence change (kMESF span) is 0.41 (inactive).
In the case of `CCn1cc([N+](=O)[O-])c(C(=O)Nc2nc(-c3ccc(C)c(C)c3)c(C)s2)n1`, the GFP response vs DMSO in assay [1] is 98.8% (inactive); in assay [1] (setting [7]) it was 98.6%; in assay [1] (setting [8]), 99.2%; in assay [3], 100% (inactive). Also, the GFP response relative to DMSO in assay [2] was 95.4% (inactive); in assay [2] (setting [10]), 97.6%; in assay [2] (setting [9]) it was 94%. Further, the GFP response, % of DMSO is 101% (inactive) in assay [4], 99.7% (inactive) in assay [5], 99.1% in assay [5] (setting [7]) and 97.3% in assay [5] (setting [8]).
With `O=C(Nc1ccccc1)c1nnsc1S(=O)(=O)c1ccc(Cl)cc1`, the GFP response vs DMSO is 73.3% (inactive) in assay [1], 87.8% in assay [1] (setting [7]), 61.5% in assay [1] (setting [8]) and 144% (inactive) in assay [3]. Also, the values for the GFP response relative to DMSO in assay [2], in assay [2] (setting [10]) and in assay [2] (setting [9]) were 164% (active), 92.8% and 206%, respectively. Further, the GFP response, % of DMSO is 87.7% (inactive) in assay [4], 95.5% (inactive) in assay [5], 93.6% in assay [5] (setting [7]) and 84.3% in assay [5] (setting [8]). Also, the fluorescence change (kMESF span) in assay [6] was 1.31 (inactive).
For the compound `C/C(=N\Nc1ncnc2sc(C)c(C)c12)c1ccccn1`, the GFP response vs DMSO in assay [1] was 194% (inactive); in assay [1] (setting [7]) it was 112%; in assay [1] (setting [8]) it was 175%; in assay [3] it was 967% (active). Besides, the GFP response relative to DMSO in assay [2] was 434% (active); in assay [2] (setting [9]), 395%. In addition, the GFP response, % of DMSO was 107% (inactive) in assay [4], 449% (active) in assay [5], 118% in assay [5] (setting [7]) and 921% in assay [5] (setting [8]).

Source of the values: PubChem BioAssay.
